Data reported in the supplement of paper PMC10646978.
± gives the standard deviation.

Assays:
Conditions in all cases: modulator concentration 10 µM
[1] = test system: RAW-Dual (murine macrophage reporter line); test: NF-kB reporter (SEAP) activity fold change vs agonist alone; higher = enhanced NF-kB activity
Outline: (§1)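 RAW-Dual murine macrophage reporter cells were seeded at 50 000 per well in 384-well plates and pre-incubated 1 hour at 37 °C with compound pin-transferred to 10 μM final. After 1 hour, a PRR agonist was added and cells incubated overnight. Supernatant NF-κB (SEAP, QUANTI-Blue, 620 nm absorbance) and IRF (Lucia luciferase, QUANTI-Luc, luminescence) signals were divided by the mean agonist-only control on the same plate to give fold change. Two replicate plates were averaged, with errors by propagation.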

[2] = test system: RAW-Dual (murine macrophage reporter line); test: IRF reporter (Lucia luciferase) activity fold change vs agonist alone; higher = enhanced IRF activity
Outline: as §1

[3] = test system: RAW-Dual (murine macrophage reporter line); test: viability score (confluency relative to resting cells, overnight) (fraction); higher = more viable, active = viable (0.7 or more)
Outline: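 A compound met the cutoff when both of two confluency masks exceeded 70% of resting cells. Those masks were made with IncuCyte software from IncuCyte images of RAW-Dual macrophages treated overnight at 10 μM final. This is the basis of the viability score, which is confluency relative to resting cells.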

[4] = agonist: CpG ODN 1826 0.5 ug/mL

Row | SMILES | NF-kB reporter [1, 4] | NF-kB reporter ([1]; agonist: LPS 0.1 ug/mL) | NF-kB reporter ([1]; agonist: MPLA […]) | IRF reporter ([2]; agonist: 3'3'-cGAMP 10 ug/mL) | IRF reporter ([2]; agonist: LPS 0.1 ug/mL) | IRF reporter ([2]; agonist: MPLA […]) | viability score [3]
1 | CC1CC(=CC=CN(C)C)C(=O)C(=CC=CN(C)C)C1 (configuration not stated) | 1.04 ± 0.17 | 1 ± 0.085 | 0.917 ± 0.099 | 0.888 ± 0.043 | 1.22 ± 0.23 | 1.32 ± 0.28 | 1 (active)
2 | COC(=O)C1=C(C)NC(=Cc2c(F)cccc2Cl)C1=O | 0.944 ± 0.17 | 0.966 ± 0.077 | 0.963 ± 0.11 | 0.876 ± 0.023 | 1.23 ± 0.19 | 1.13 ± 0.16 | 0.985 (active)
3 | Cc1ccc(C(=O)C(C)CN2CCCCC2)cc1.Cl (configuration not stated) | 0.981 ± 0.13 | 1.05 ± 0.14 | 0.908 ± 0.052 | 0.895 ± 0.032 | 1.27 ± 0.41 | 1.43 ± 0.15 | 0.956 (active)
4 | Cc1nnc(NN=Cc2ccc(Cl)c([N+](=O)[O-])c2)[nH]c1=O | 1.08 ± 0.12 | 1.02 ± 0.088 | 1.09 ± 0.045 | 1.01 ± 0.17 | 1 ± 0.082 | 1.07 ± 0.13 | 0.997 (active)
5 | O=C(CC(c1ccccc1)c1ccccc1)Nc1ccc(CC(=O)N2CCC(O)CC2)cc1 | 1.03 ± 0.078 | 1.13 ± 0.097 | 0.907 ± 0.11 | 1.05 ± 0.062 | 1.13 ± 0.082 | 1.25 ± 0.1 | 1.01 (active)
6 | O=C(C(Cl)Cl)N1CCN(Cc2ccccc2)CC1 | 0.881 ± 0.068 | 0.67 ± 0.077 | 0.709 ± 0.072 | 0.712 ± 0.032 | 1.25 ± 0.18 | 1.28 ± 0.24 | 1.01 (active)
7 | N#Cc1nc(-c2ccc(COc3ccccc3)o2)oc1N1CCc2ccccc2C1 | 0.987 ± 0.049 | 1.13 ± 0.089 | 0.896 ± 0.05 | 0.964 ± 0.078 | 1 ± 0.16 | 0.989 ± 0.38 | 1.01 (active)
8 | NN=C1CCCc2c1[nH]c1ccc(Cl)cc21 | 1.07 ± 0.11 | 1.04 ± 0.081 | 1.05 ± 0.056 | 0.505 ± 0.13 | 0.95 ± 0.076 | 0.873 ± 0.12 | 0.99 (active)
9 | CS(=O)(=O)N(CC(=O)NCC1CCCO1)c1ccc(Cl)c(C(F)(F)F)c1 (configuration not stated) | 0.751 ± 0.071 | 0.821 ± 0.039 | 1.01 ± 0.09 | 0.993 ± 0.046 | 1.35 ± 0.095 | 1.52 ± 0.15 | 0.998 (active)
10 | Cc1c(OCc2ccc(Cl)cc2)ccc2c(C(F)(F)F)cc(=O)oc12 | 0.758 ± 0.059 | 0.94 ± 0.048 | 1.11 ± 0.17 | 0.802 ± 0.042 | 1.06 ± 0.062 | 1.07 ± 0.094 | 1.02 (active)
11 | CC(C)CCn1c(COc2ccccc2)nc2ccccc21 | 0.892 ± 0.067 | 1.02 ± 0.078 | 0.995 ± 0.028 | 0.914 ± 0.033 | 1.04 ± 0.048 | 1.09 ± 0.1 | 0.999 (active)
12 | O=C(CSc1nnc(COc2ccc(Cl)cc2)o1)N1CCCc2ccccc21 | 0.883 ± 0.044 | 1.12 ± 0.11 | 0.853 ± 0.086 | 0.885 ± 0.044 | 0.823 ± 0.05 | 0.866 ± 0.29 | 1.01 (active)
13 | Cc1cc(C)n(C2CC(=O)N(c3ccccc3)C2=O)n1 (configuration not stated) | 1.04 ± 0.08 | 0.926 ± 0.1 | 1.21 ± 0.2 | 1.05 ± 0.04 | 1.31 ± 0.25 | 1.42 ± 0.21 | 1.02 (active)
14 | CC1(C)COC(=O)C1=NNc1ccc([N+](=O)[O-])cc1 | 1.02 ± 0.1 | 1.09 ± 0.073 | 1.03 ± 0.039 | 1.03 ± 0.21 | 1.05 ± 0.13 | 1.18 ± 0.1 | 0.998 (active)
15 | CCCc1nc2ccccc2n1C(=O)C=CC(=O)O | 0.789 ± 0.061 | 0.833 ± 0.06 | 1.13 ± 0.17 | 0.981 ± 0.046 | 1.46 ± 0.12 | 1.59 ± 0.16 | 1 (active)
16 | CCCNS(=O)(=O)Nc1ncnc(OCCOc2ncc(Br)cn2)c1-c1ccc(Br)cc1 | 0.775 ± 0.21 | 0.995 ± 0.074 | 1.16 ± 0.1 | 0.417 ± 0.047 | 0.383 ± 0.083 | 0.465 ± 0.062 | 0.953 (active)
17 | NC(=O)CCC(N)C(=O)O (configuration not stated) | 1.13 ± 0.32 | 0.935 ± 0.051 | 1.03 ± 0.1 | 0.883 ± 0.049 | 1.1 ± 0.16 | 0.999 ± 0.097 | 0.997 (active)
18 | O=C(CN1CCCCC1)NN=Cc1ccccc1OCc1ccccc1 | 0.948 ± 0.08 | 1.01 ± 0.1 | 0.927 ± 0.04 | 0.99 ± 0.1 | 1.02 ± 0.082 | 1.14 ± 0.18 | 0.995 (active)
19 | CCN1CC(CCN2CCOCC2)C(c2ccccc2)(c2ccccc2)C1=O (configuration not stated) | 1.18 ± 0.32 | 1.04 ± 0.072 | 1.05 ± 0.067 | 0.874 ± 0.03 | 1.28 ± 0.14 | 1.29 ± 0.24 | 1.01 (active)
20 | O=C(NN=Cc1ccc(O)c(O)c1)c1cc2ccccc2cc1O | 0.35 ± 0.03 | 0.729 ± 0.075 | 0.589 ± 0.038 | 0.229 ± 0.017 | 0.909 ± 0.072 | 0.794 ± 0.18 | 0.997 (active)
21 | COC(=O)C1=CN(CC2CCCO2)C=C(C(=O)OC)C1c1cccc(F)c1 (configuration not stated) | 0.948 ± 0.21 | 0.907 ± 0.084 | 1.05 ± 0.098 | 0.868 ± 0.026 | 1.21 ± 0.19 | 1.18 ± 0.16 | 0.954 (active)
22 | NCCCCC(NC(CCc1ccccc1)C(=O)O)C(=O)N1CCCC1C(=O)O (configuration not stated) | 1.33 ± 0.32 | 0.955 ± 0.083 | 1.03 ± 0.088 | 0.947 ± 0.032 | 1.09 ± 0.13 | 1.02 ± 0.13 | 0.998 (active)
23 | CN(C)c1nc(CNS(C)(=O)=O)nc(N2CCOCC2)n1 | 0.908 ± 0.047 | 0.916 ± 0.091 | 1.02 ± 0.071 | 1.08 ± 0.049 | 1.07 ± 0.18 | 1.14 ± 0.38 | 1.02 (active)
24 | CCOC(=O)C1=C(C)NC(C)=C(C(=O)OCC)C1c1ccc(Cl)cc1 | 0.3 ± 0.023 | 0.27 ± 0.019 | 0.748 ± 0.026 | 0.743 ± 0.061 | 0.636 ± 0.084 | 1.67 ± 0.2 | 0.187 (inactive)
25 | COc1ccc(S(=O)(=O)N(CC(=O)Nc2ccccc2F)c2ccc(C)cc2)cc1OC | 0.984 ± 0.087 | 0.987 ± 0.057 | 0.933 ± 0.059 | 0.979 ± 0.024 | 1.54 ± 0.12 | 1.16 ± 0.26 | 1.01 (active)
26 | CCOCC(=O)Nc1nc2c(C(F)(F)F)cccc2s1 | 1.16 ± 0.067 | 0.964 ± 0.11 | 1.06 ± 0.052 | 0.969 ± 0.039 | 1.04 ± 0.048 | 1.03 ± 0.14 | 0.989 (active)
